Compound activity as filed in PubChem.
hgDAF12 agonist: agonists of H. glycines DAF-12 nuclear receptor. HEK293 GAL4-hgDAF12 UAS-luciferase reporter, agonist luminescence; normalized to butyrate control. activation, % at 6.8 µM. hit rate 1.8% among 370,000;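 active means activation above a cutoff set at the mean of all screened compounds plus 3 SD, cut at about 10% in these data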;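 further: 0% = DMSO wells and 100% = sodium butyrate wells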
PolyA inhibitor: blocks polyadenylation in yeast reporter cells | hit rate 0.02% among 300,000 | S. cerevisiae SKY197-pL101 polyadenylation reporter, beta-gal luminescence; efflux-impaired pdr1/pdr3 knockout yeast; score 100 = 6 SD above DMSO | activity score, % at 12 µM;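 active means lowest replicate activity score at least 50, where 100 means six control SD above control mean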;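 further: yeast exposed to compound for 9 h at 30 °C; higher score means more reporter readthrough which indicates perturbed polyadenylation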
hcDAF-12 act: H. contortus DAF-12 activation, primary screen; AID 652067; HEK293 hcDAF-12 lit1-tk-luc reporter, luminescence; 0% DMSO, 100% Δ7-dafachronic acid; activation, % at 6.8 µM; hit rate 1.4% among 370,000;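 active means activation above the mean of all tested compounds plus 3 SD, cut at about 5.5% in these data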;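 further: 100% = response to 3 µM Δ7-dafachronic acid high control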
DAX1 inh-1: inhibits human nuclear receptor DAX1. P51843. HEK293 Gal4-DAX1 luciferase reporter, luminescence. hit rate 0.99% among 340,000. inhibition, % at 6.75 µM. AID 504766;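 active means inhibition above the mean over all tested compounds plus 3 SD, cut at about 4.2% in these data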;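 further: 0% = DAX1-transfected cells with DMSO and 100% = empty-vector control cells with DMSO; inhibition shows as a rise in luminescence from relieved DAX1 repression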
Target sequence (P51843 207-470 limits assumed): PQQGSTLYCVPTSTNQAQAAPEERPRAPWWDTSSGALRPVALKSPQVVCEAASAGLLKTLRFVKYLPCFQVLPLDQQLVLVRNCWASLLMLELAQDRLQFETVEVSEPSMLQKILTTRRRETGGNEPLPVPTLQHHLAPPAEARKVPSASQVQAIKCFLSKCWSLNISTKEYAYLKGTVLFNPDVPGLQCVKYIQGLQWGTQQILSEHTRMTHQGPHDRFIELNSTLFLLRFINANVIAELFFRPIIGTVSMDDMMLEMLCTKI
DAX1 inh-2: blocks DAX1 repression of SF-1 activated StAR promoter | AID 652010 | HEK293T StAR-luciferase reporter, SF-1/DAX-1 repression relief | inhibition, % at 6.8 µM | hit rate 1.1% among 370,000;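 active means inhibition above the mean over all tested compounds plus 3 SD, cut at about 3.6% in these data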;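 further: 0% = DAX-1 cells with DMSO and 100% = cells lacking DAX-1 with DMSO; higher inhibition means more luminescence from relief of DAX-1 repression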
ssDAF-12 act: activates DAF-12 receptor from parasite S. stercoralis | HEK293 ssDAF-12/GRIP1 lit1-tk-luc reporter, luminescence; % of 3 µM dafachronic acid response | activation, % at 6.8 µM | hit rate 1% among 370,000;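 active means activation above the mean over all tested compounds plus 3 SD, cut at about 0.9% in these data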;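 further: 0% = DMSO-only wells and 100% = 3 µM delta7-dafachronic acid wells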
* hit, by the source's call. Most compounds without a hit are left out; they make up all but 4.1% or so of the library.

What do the screens show for `COc1cc(C2c3cc4c(c(O)c3CC3COC(=O)C32)OCO4)cc(OC)c1OC` (centres undefined)?
hgDAF12 agonist: -6.7; hcDAF-12 act: -0.5; DAX1 inh-1: 0.6; DAX1 inh-2: 3.4; ssDAF-12 act: -0.1

Results for CC1(C)NC(=S)C(C)(C)N1N=O ?
hgDAF12 agonist: 0.1; hcDAF-12 act: -1.0; DAX1 inh-1: -0.1; DAX1 inh-2: 0.9; ssDAF-12 act: 6.5*

What do the screens show for `O=C(N/N=C/c1c(O)n(CCC2=CCCCC2)c(=S)[nH]c1=O)c1ccccc1`?
hgDAF12 agonist: 11.3*; PolyA inhibitor: 9.6; hcDAF-12 act: 1.4; DAX1 inh-1: 0.7; DAX1 inh-2: 1.5; ssDAF-12 act: -0.1

How did O=C1NC(=O)C(=Cc2ccc(OCCOc3ccc([N+](=O)[O-])cc3)cc2)C(=O)N1 do in these assays?
hgDAF12 agonist: 3.7; PolyA inhibitor: 2.3; hcDAF-12 act: 0.2; DAX1 inh-1: 0.5; DAX1 inh-2: -1.0; ssDAF-12 act: -1.5

What do the screens show for `COc1ccc(NP2(=O)NCCCN2)cc1`?
hgDAF12 agonist: 1.3; hcDAF-12 act: -1.2; DAX1 inh-1: -0.5; DAX1 inh-2: 0.6; ssDAF-12 act: -0.9

How did CN1CCN(c2c(N)c(=O)oc3ccccc23)CC1 do in these assays?
hgDAF12 agonist: -0.5; PolyA inhibitor: 13.3; hcDAF-12 act: 0.9; DAX1 inh-1: -0.3; DAX1 inh-2: 1.9; ssDAF-12 act: -1.5

How did CN1C(=O)C(=Cc2ccccc2OCc2ccc(Cl)cc2)C(=O)N(C)C1=O do in these assays?
hgDAF12 agonist: 4.3; PolyA inhibitor: 13.3; hcDAF-12 act: 0.9; DAX1 inh-1: -2.0; DAX1 inh-2: 0.6; ssDAF-12 act: -1.1

Results for COc1ccc(CN2CCNCC2)c(OC)c1OC ?
hgDAF12 agonist: -2.5; PolyA inhibitor: 22.9; hcDAF-12 act: -1.2; DAX1 inh-1: -0.6; DAX1 inh-2: -1.0; ssDAF-12 act: -1.3

What do the screens show for `Cc1ccc(OCCOc2cccc(C=C3C(=O)NC(=O)NC3=O)c2)c(C)c1`?
hgDAF12 agonist: 11.4*; PolyA inhibitor: -5.0; hcDAF-12 act: 4.4; DAX1 inh-1: -3.7; DAX1 inh-2: 2.5; ssDAF-12 act: 1.4*

What do the screens show for `O=C(CF)NC(NC(=S)Nc1ccccc1O)C(Cl)(Cl)Cl` (centres undefined)?
hgDAF12 agonist: -1.4; PolyA inhibitor: -5.1; hcDAF-12 act: 2.9; DAX1 inh-1: 4.9*; DAX1 inh-2: -1.1; ssDAF-12 act: -1.0

How did O=C(N/N=C/c1c(O)n(Cc2ccc(F)cc2)c(=O)[nH]c1=O)c1ccccc1 do in these assays?
hgDAF12 agonist: 10.9*; PolyA inhibitor: 5.3; hcDAF-12 act: 0.9; DAX1 inh-1: 6.6*; DAX1 inh-2: 0.4; ssDAF-12 act: -1.2

Results for Clc1ccccc1NC1=NCCCS1 ?
hgDAF12 agonist: 0.7; PolyA inhibitor: -3.6; hcDAF-12 act: 0.2; DAX1 inh-1: -0.2; DAX1 inh-2: 0.3; ssDAF-12 act: -0.9

Results for Cc1cc(C)cc(NC(=O)CCNC(=O)N2C[C@H]3C[C@@H](C2)c2cccc(=O)n2C3)c1 ?
hgDAF12 agonist: -3.1; PolyA inhibitor: -22.0; hcDAF-12 act: -1.7; DAX1 inh-1: 4.3*; DAX1 inh-2: 0.2; ssDAF-12 act: -1.7

Results for CC(=O)OC1CCC2(C)C(CC(=O)C3C2CCC2(C)C(OC(C)=O)CCC32)C1 (centres undefined) ?
hgDAF12 agonist: 1.2; hcDAF-12 act: -0.7; DAX1 inh-1: -0.5; DAX1 inh-2: 1.0; ssDAF-12 act: -0.5

Results for COCCNC(=O)N1[C@H]2CC[C@@H]1C(C(=O)OC)=C(c1ccc(OC)c(OC)c1)C2 ?
hgDAF12 agonist: 1.0; hcDAF-12 act: -1.6; DAX1 inh-1: 1.8; DAX1 inh-2: -0.5; ssDAF-12 act: -1.0

How did O=C1NC(=O)C(=Cc2cccc(OCCOc3ccccc3)c2)C(=O)N1 do in these assays?
hgDAF12 agonist: 11.4*; PolyA inhibitor: 10.7; hcDAF-12 act: 5.5; DAX1 inh-1: -0.2; DAX1 inh-2: 1.1; ssDAF-12 act: -0.3

Results for O=c1cc(CN2CCNCC2)nc2sccn12 ?
hgDAF12 agonist: 1.1; PolyA inhibitor: -3.3; hcDAF-12 act: 0.3; DAX1 inh-1: 4.9*; DAX1 inh-2: 0.1; ssDAF-12 act: -1.2

How did COCCO[C@H]1CC[C@@]2(C)C(=CCC3C2CC[C@@]2(C)C3CC[C@]2(C)O)C1 (some centres undefined) do in these assays?
hgDAF12 agonist: 10.6*; hcDAF-12 act: -0.3; DAX1 inh-1: -0.9; DAX1 inh-2: -0.5; ssDAF-12 act: -0.4

What do the screens show for `C=CCn1c(O)c(C(CC)=Nc2cccc(C(F)(F)F)c2)c(=O)[nH]c1=O`?
hgDAF12 agonist: -0.3; PolyA inhibitor: 6.0; hcDAF-12 act: 6.1*; DAX1 inh-1: 0.2; DAX1 inh-2: -0.4; ssDAF-12 act: 0.0

Results for O=C1NC(=O)C(=Cc2cc(Cl)ccc2OCc2ccc(C(=O)O)cc2)C(=O)N1 ?
hgDAF12 agonist: -0.8; PolyA inhibitor: 2.2; hcDAF-12 act: -0.8; DAX1 inh-1: 5.5*; DAX1 inh-2: 0.4; ssDAF-12 act: -1.5

Results for COc1cc(CN2CCNCC2)cc(OC)c1OC ?
hgDAF12 agonist: 4.7; PolyA inhibitor: 0.5; hcDAF-12 act: 0.8; DAX1 inh-1: -0.3; DAX1 inh-2: -0.3; ssDAF-12 act: 1.0*

How did C=C(C)[C@H]1CN[C@H](C(=O)O)[C@H]1CC(=O)O do in these assays?
hgDAF12 agonist: 2.8; PolyA inhibitor: 13.1; hcDAF-12 act: 0.5; DAX1 inh-1: -0.9; DAX1 inh-2: -1.0; ssDAF-12 act: -1.1

Results for COc1ccc2c(c1)CC1(CN2C)C(=O)NC(=O)N(c2ccc(F)cc2)C1=O (centres undefined) ?
hgDAF12 agonist: 2.3; PolyA inhibitor: 18.6; hcDAF-12 act: 6.0*; DAX1 inh-1: 0.7; DAX1 inh-2: -0.2; ssDAF-12 act: -1.0

How did CN1C(=O)N(C)C(=O)C(NS(=O)(=O)c2ccc(N)cc2)(c2ccccc2)C1=O do in these assays?
hgDAF12 agonist: -0.2; hcDAF-12 act: 0.3; DAX1 inh-1: 0.2; DAX1 inh-2: -0.5; ssDAF-12 act: -0.4

What do the screens show for `C=C1C[C@]2(O)[C@@]3(C)CCC(=O)C(C)(C)C3=C(O)C(=O)[C@@]2(C)[C@@H]2C(=O)O[C@@](C)(C(=O)OC)C(=O)[C@@]12C`?
hgDAF12 agonist: 7.4; PolyA inhibitor: 7.5; hcDAF-12 act: -0.2; DAX1 inh-1: 5.0*; DAX1 inh-2: 2.5; ssDAF-12 act: -0.5

How did COc1cc2c(cc1/C=C/[N+](=O)[O-])OCO2 do in these assays?
hgDAF12 agonist: -3.8; PolyA inhibitor: -0.1; hcDAF-12 act: -0.6; DAX1 inh-1: -1.3; DAX1 inh-2: -1.4; ssDAF-12 act: -1.9

How did CN1CCN(c2ccc(N)cc2Cl)CC1 do in these assays?
hgDAF12 agonist: -1.9; PolyA inhibitor: 9.9; hcDAF-12 act: -1.1; DAX1 inh-2: -0.2; ssDAF-12 act: -1.1
